Source: PubChem BioAssay (EPA / NIEHS)
Several values for one entry are separate records, joined by “and”; a condition that tells them apart may be missing. Equal entries are not always repeated. More than one record can exist for a structure, and the calls need not agree. Activity calls are given as the source filed them. How the source made its calls: active means hit-call score of the fitted dose curve at least 0.9, where 1 is the maximum; inactive means score below 0.9.

Legend:
[1] = read-out: Interleukin-1 alpha (IL1a), IL1A (gene 3552); assay: BSK_BF4T_IL1a: BioMAP Diversity Plus: BF4T Assay for Interleukin-1 alpha (IL1a) Biomarker Activity (AID 2284264); settings: primary human bronchial epithelial cells with fibroblasts
Method in brief: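 Human bronchial epithelial cells co-cultured with dermal fibroblasts, dosed and read at 24 h. Secreted/surface IL-1α quantified by ELISA; gain-of-signal fitted relative to DMSO baseline. Parallel SRB total-protein staining tracked cytotoxicity.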

[2] = read-out: Decorin, DCN (gene 1634); assay: BSK_MyoF_Decorin: BioMAP Diversity Plus: MyoF Assay for Decorin Biomarker Activity (AID 2284265); settings: primary human lung fibroblasts
Method in brief: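 Compound is added to lung fibroblast cultures; cells incubate 24 h; decorin is then measured by ELISA; the response is analysed upward against DMSO controls.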

[3] = read-out: KRT18 (gene 3875); assay: BSK_BF4T_Keratin818: BioMAP Diversity Plus: BF4T Assay for Keratin 818 Biomarker Activity (AID 2284266); settings: primary human bronchial epithelial cells with fibroblasts
Method in brief: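 Co-culture of human bronchial epithelial cells and dermal fibroblasts, chemical exposure 24 h. Keratin 8/18 measured by ELISA; positive-direction fit vs DMSO. SRB total protein run in parallel cultures for cytotoxicity.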

[4] = BSK_MyoF_SRB: Viability Assessment in the BioMAP Diversity Plus: MyoF Assay (AID 2284267); settings: primary human lung fibroblasts;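 further: total protein by SRB absorbance in parallel cultures as cytotoxicity measure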
Method in brief: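 Human lung fibroblasts dosed with chemical and assessed 24 h later for overt cytotoxicity in parallel cultures. Total protein quantified by sulforhodamine B staining (0.1% SRB after 10% TCA fixation), read at 560 nm, analysed in positive direction versus DMSO baseline.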

[5] = read-out: Matrix Metallopeptidase 1 (MMP1), MMP1 (gene 4312); assay: BSK_MyoF_MMP1: BioMAP Diversity Plus: MyoF Assay for Matrix Metallopeptidase 1 (MMP1) Biomarker Activity (AID 2284268); settings: primary human lung fibroblasts
Method in brief: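 Lung fibroblast cultures were dosed with test chemicals and, after 24 h, MMP1 levels were measured by ELISA; responses were referenced to DMSO and analysed for increases.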

[6] = read-out: TIMP metallopeptidase inhibitor 1 (TIMP1), TIMP1 (gene 7076); assay: BSK_MyoF_TIMP1: BioMAP Diversity Plus: MyoF Assay for TIMP metallopeptidase inhibitor 1 (TIMP1) Biomarker Activity (AID 2284269); settings: primary human lung fibroblasts
Method in brief: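 TIMP-1 levels were determined by ELISA in human lung fibroblasts treated for 24 h. DMSO served as negative control and baseline for upward curve fitting.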

[7] = read-out: Matrix Metallopeptidase 1 (MMP1), MMP1 (gene 4312); assay: BSK_BF4T_MMP1: BioMAP Diversity Plus: BF4T Assay for Matrix Metallopeptidase 1 (MMP1) Biomarker Activity (AID 2284270); settings: primary human bronchial epithelial cells with fibroblasts
Method in brief: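 Co-culture of human bronchial epithelial cells and dermal fibroblasts; MMP-1 levels measured by ELISA 24 hours after chemical dosing, relative to DMSO. Cytotoxicity checked in parallel cultures by SRB total-protein staining.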

[8] = read-out: Matrix Metallopeptidase 3 (MMP3), MMP3 (gene 4314); assay: BSK_BF4T_MMP3: BioMAP Diversity Plus: BF4T Assay for Matrix Metallopeptidase 3 (MMP3) Biomarker Activity (AID 2284271); settings: primary human bronchial epithelial cells with fibroblasts
Method in brief: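 Co-culture of human bronchial epithelial cells and dermal fibroblasts dosed 24 h; MMP-3 measured by ELISA, positive-direction fit versus DMSO. Cytotoxicity tracked by SRB total-protein staining (560 nm) in parallel cultures.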

[9] = read-out: Tissue plasminogen activator (tPA), PLAT (gene 5327); assay: BSK_BF4T_tPA: BioMAP Diversity Plus: BF4T Assay for Tissue plasminogen activator (tPA) Biomarker Activity (AID 2284272); settings: primary human bronchial epithelial cells with fibroblasts
Method in brief: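 tPA level quantified by ELISA at 24 h post-treatment in bronchial epithelial/dermal fibroblast co-cultures, gain of signal scored against DMSO baseline. Parallel cultures stained with 0.1% SRB (560 nm) to flag overt cytotoxicity.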

[10] = read-out: Plasminogen Activator Inhibitor-1 (PAI1), SERPINE1 (gene 5054); assay: BSK_BF4T_PAI1: BioMAP Diversity Plus: BF4T Assay for Plasminogen Activator Inhibitor-1 (PAI1) Biomarker Activity (AID 2284273); settings: primary human bronchial epithelial cells with fibroblasts
Method in brief: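 Co-culture of human bronchial epithelial cells and dermal fibroblasts exposed to compound for 24 h. PAI-1 measured by ELISA; activity fitted in positive direction versus DMSO. Parallel SRB staining assessed overt cytotoxicity.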

[11] = BSK_BF4T_SRB: Viability Assessment in the BioMAP Diversity Plus: BF4T Assay (AID 2284274); settings: primary human bronchial epithelial cells with fibroblasts;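 further: total cell protein by sulforhodamine B staining as a cytotoxicity measure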
Method in brief: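 Co-culture of human bronchial epithelial cells and dermal fibroblasts (BioMAP BF4T) exposed 24 h. Total protein by sulforhodamine B staining (0.1% SRB after 10% TCA fixation, 560 nm) in parallel cultures; fitted vs DMSO.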

[12] = read-out: urokinase Plasminogen Activator (uPA), PLAU (gene 5328); assay: BSK_BF4T_uPA: BioMAP Diversity Plus: BF4T Assay for urokinase Plasminogen Activator (uPA) Biomarker Activity (AID 2284275); settings: primary human bronchial epithelial cells with fibroblasts
Method in brief: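 Co-culture of human bronchial epithelial cells and dermal fibroblasts; uPA quantified by ELISA 24 hours after dosing, fitted relative to DMSO. Parallel SRB total-protein staining assessed overt cytotoxicity.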

[13] = read-out: Matrix Metallopeptidase 9 (MMP9), MMP9 (gene 4318); assay: BSK_BF4T_MMP9: BioMAP Diversity Plus: BF4T Assay for Matrix Metallopeptidase 9 (MMP9) Biomarker Activity (AID 2284276); settings: primary human bronchial epithelial cells with fibroblasts
Method in brief: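 Co-culture of human bronchial epithelial cells and dermal fibroblasts dosed for 24 h; MMP-9 quantified by ELISA and fitted upward versus DMSO. Cytotoxicity monitored in parallel cultures by SRB total-protein staining at the biomarker time point.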

[14] = read-out: Interleukin-8 (IL8), CXCL8 (gene 3576); assay: BSK_IMphg_IL8: BioMAP Diversity Plus: IMphg Assay for Interleukin-8 (IL8) Biomarker Activity (AID 2284277); settings: primary human endothelial cells with macrophages
Method in brief: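 Co-culture of human venular endothelial cells and macrophages exposed to chemicals for 24 h; IL-8 quantified by ELISA and compared against the DMSO baseline, with SRB total-protein staining in parallel cultures for cytotoxicity.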

[15] = read-out: Intercellular Adhesion Molecule 1 (ICAM1), ICAM1 (gene 3383); assay: BSK_BE3C_ICAM1: BioMAP Diversity Plus: BE3C Assay for Intercellular Adhesion Molecule 1 (ICAM1) Biomarker Activity (AID 2284278); settings: primary human bronchial epithelial cells
Method in brief: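 Primary human bronchial epithelial cells were exposed to compound for 24 h, after which cell-surface ICAM-1 was quantified by ELISA. Activity was fitted in the gain-of-signal direction against DMSO as negative control and baseline.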

[16] = read-out: Interferon-inducible T-cell alpha chemoattractant (ITAC), CXCL11 (gene 6373); assay: BSK_BE3C_ITAC: BioMAP Diversity Plus: BE3C Assay for Interferon-inducible T-cell alpha chemoattractant (ITAC) Biomarker Activity (AID 2284279); settings: primary human bronchial epithelial cells
Method in brief: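 The assay measures I-TAC levels by ELISA in human primary bronchial epithelial cell cultures 24 hours after chemical treatment. Values reflect signal increase over the DMSO baseline.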

[17] = read-out: Interleukin-8 (IL8), CXCL8 (gene 3576); assay: BSK_BE3C_IL8: BioMAP Diversity Plus: BE3C Assay for Interleukin-8 (IL8) Biomarker Activity (AID 2284280); settings: primary human bronchial epithelial cells
Method in brief: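 IL-8 signal gain, normalised to DMSO vehicle, was scored after a 24 h chemical exposure of primary human bronchial epithelial cells, with detection by ELISA.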

[18] = read-out: Epidermal growth factor receptor (EGFR), EGFR (gene 1956); assay: BSK_BE3C_EGFR: BioMAP Diversity Plus: BE3C Assay for Epidermal growth factor receptor (EGFR) Biomarker Activity (AID 2284281); settings: primary human bronchial epithelial cells
Method in brief: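 Compound is added to human bronchial epithelial cells, cells incubate 24 h, then EGFR is detected by ELISA. Values reflect positive-direction fitting relative to DMSO.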

[19] = read-out: KRT18 (gene 3875); assay: BSK_BE3C_Keratin818: BioMAP Diversity Plus: BE3C Assay for Keratin 818 Biomarker Activity (AID 2284282); settings: primary human bronchial epithelial cells
Method in brief: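 Human primary bronchial epithelial cells in the BE3C system were exposed to test chemical for 24 h, then Keratin 8/18 was quantified by ELISA. Activity was fitted in the positive direction against DMSO as negative control and baseline.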

[20] = read-out: Matrix Metallopeptidase 9 (MMP9), MMP9 (gene 4318); assay: BSK_BE3C_MMP9: BioMAP Diversity Plus: BE3C Assay for Matrix Metallopeptidase 9 (MMP9) Biomarker Activity (AID 2284283); settings: primary human bronchial epithelial cells
Method in brief: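 BE3C, human bronchial epithelial primary cells; 24 h post-dose; MMP-9 by ELISA; positive fit vs DMSO; SRB (0.1%, TCA-fixed, 560 nm) parallel cytotox.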

Measured: AC50

CCNS(=O)(=O)C(F)(F)C(F)(F)C(F)(F)C(F)(F)C(F)(F)C(F)(F)C(F)(F)C(F)(F)F
active: [1] 36.5 µM and 44.4 µM | [2] 40.9 µM and 45.6 µM | [3] 15.3 µM and 22.5 µM | [4] 48.8 µM and 50.9 µM | [6] 38.9 µM and 31.6 µM | [7] 30 µM | [9] 7.68 µM and 8.65 µM | [10] 41.2 µM | [11] 44.7 µM and 41.4 µM | [12] 47.3 µM | [13] 30 µM and 39.9 µM | [14] 21.3 µM and 27.2 µM | [15] 40.3 µM | [16] 40 µM and 35.2 µM | [17] 16.4 µM and 22.6 µM | [18] 38.2 µM and 23.3 µM | [19] 21.5 µM and 21.8 µM | [20] 30 µM and 18.5 µM
inactive: [5] | [8] | [10] | [12] | [15]
